# Assay results published in the supplement of paper PMC9925115.
# ± gives the uncertainty stated by the source.
# Tested on: FLX1
# Experiment: cell viability z-score within plate (CellTiter-Glo), mean of 3 biological replicates; higher = higher viability relative to plate (less growth inhibition)
# Conditions: 2 µM; time (hr): 120
# Method: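 FLX1 fibrolamellar carcinoma cells (DNAJB1-PRKACA fusion), 600 cells/well in 384-well plates, treated with a Selleck kinase inhibitor library (L1200) at 2 uM for 5 days (120 hr); viability by CellTiter-Glo. A z-score was computed within each plate and averaged over three biological replicates.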
row,Compound,cell viability z-score within plate
1,O=C(NC(NC(=S)Nc1ccc(F)c([N+](=O)[O-])c1)C(Cl)(Cl)Cl)C(c1ccccc1)c1ccccc1 (stereo not given),0.309 ± 0.51
2,CC(C)(C)c1cc(/C=C(\C#N)C(N)=S)cc(C(C)(C)C)c1O [Tyrphostin AG 879],0.585 ± 0.3
3,O=C1Nc2ccccc2/C1=C1/Nc2ccccc2C1=O [Indirubin],1.02 ± 0.66
4,Cc1cc(N2CCOCC2)cc2[nH]c(-c3c(NC[C@@H](O)c4cccc(Cl)c4)cc[nH]c3=O)nc12,-0.387 ± 0.41
5,S=C(NCc1ccc2c(c1)OCO2)N1CCN(c2ncnc3c2oc2ccccc23)CC1 [Amuvatinib (MP-470)],-0.826 ± 0.77
6,Cc1cc(Nc2nc(N[C@@H](C)c3ncc(F)cn3)ncc2Cl)[nH]n1,-0.166 ± 0.46
7,COc1cc2c(Oc3ccc4[nH]c(C)cc4c3F)ncnc2cc1OCCCN1CCCC1 [Cediranib (AZD2171)],0.6 ± 0.47
8,Cc1nc(Nc2cnn(C3CCNCC3)c2)nc2c1N(C)C(=O)c1cc3ccccc3cc1N2C,1.62 ± 0.12
9,COCC(=O)NC/C=C/c1ccc2ncnc(Nc3ccc(Oc4ccc(C)nc4)c(C)c3)c2c1,-0.356 ± 0.16
10,COc1cc(N2CCC(N)CC2)ccc1Nc1ncc(Cl)c(-c2c[nH]c3ccccc23)n1,-0.695 ± 0.23
11,N#Cc1c(NC(=O)c2cccc3ccccc23)sc2c1CCCC2 [JNK Inhibitor IX],0.195 ± 0.75
12,Cn1c(=O)c(F)c(Nc2ccc(I)cc2F)c2c(=O)n(C[C@@H](O)CO)cnc21,1.04 ± 0.62
13,N#Cc1ccc2[nH]c(O)c(-c3ccc(CN4CCOCC4)cn3)c2c1,0.226 ± 0.62
14,O=c1c(O)c(-c2ccc(O)c(O)c2)oc2cc(O)cc(O)c12 [Quercetin],1.1 ± 0.51
15,C#Cc1cccc(Nc2ncnc3cc4c(cc23)OCCOCCOCCO4)c1 [Icotinib],0.676 ± 0.52
16,CC[C@@H]1C(=O)N(C)c2cnc(Nc3ccc(C(=O)NC4CCN(C)CC4)cc3OC)nc2N1C1CCCC1,-1.49 ± 0.57
17,O=C(c1ccc(/C=C/c2n[nH]c3ccccc23)cc1)N1CCNCC1,0.449 ± 0.26
18,Cc1cc([C@@H](C)Nc2ccccc2C(=O)O)c2nc(N3CCOCC3)cc(=O)n2c1,-2.82 ± 2
19,C=CC(=O)Nc1cc(Nc2nccc(-c3cn(C)c4ccccc34)n2)c(OC)cc1N(C)CCN(C)C [Osimertinib (AZD9291)],-0.225 ± 0.34
20,O=C(Nc1c[nH]nc1-c1nc2ccc(CN3CCOCC3)cc2[nH]1)NC1CC1,0.178 ± 0.39

row,Compound,cell viability z-score within plate
1,CC(C)CCN1c2nc(Nc3cc(F)c(O)c(F)c3)ncc2N(C)C(=O)C1C (stereo not given),-0.812 ± 0.59
2,NC(=O)Nc1sc(-c2ccc(F)cc2)cc1C(N)=O,-0.156 ± 0.51
3,CC(=O)Nc1nc(C)c(-c2ccc(Cl)c(S(=O)(=O)NCCO)c2)s1,-0.0789 ± 0.1
4,Cc1c(F)cc(C(=O)NC2CC2)cc1-c1ccc(C(=O)NCC(C)(C)C)cn1,-0.342 ± 0.51
5,O=C1NC(=O)C(c2ccccc2[N+](=O)[O-])=C1Nc1ccc(O)c(Cl)c1,0.229 ± 0.58
6,N#C/C(=C\c1ccc(O)c(O)c1)C(=O)NCc1ccccc1 [AG-490 (Tyrphostin B42)],-0.668 ± 1.4
7,Cc1ccc(F)c(NC(=O)Nc2ccc(-c3cccc4[nH]nc(N)c34)cc2)c1 [Linifanib (ABT-869)],0.077 ± 0.57
8,Cc1nc(Nc2n[nH]c3c2CN(C(=O)N[C@H](CN(C)C)c2ccccc2)C3(C)C)c2sccc2n1,1.12 ± 0.47
9,CO[C@H]1C[C@@H]2CC[C@@H](C)[C@@](O)(O2)C(=O)C(=O)N2CCCC[C@H]2C(=O)O[C@H]([C@H](C)C[C@@H]2CC[C@@H](OC(=O)C(C)(CO)CO)[C@H](OC)C2)CC(=O)[C@H](C)/C=C(\C)[C@@H](O)[C@@H](OC)C(=O)[C@H](C)C[C@H](C)/C=C/C=C/C=C/1C,-0.0698 ± 1.1
10,COc1cc2ncnc(Nc3ccc(Cl)cc3F)c2cc1OC,1.18 ± 0.67
11,O=S(=O)(NCCNC/C=C/c1ccc(Br)cc1)c1cccc2cnccc12,-2.86 ± 1.5
12,CCn1c(N)c(C(=O)NC)c(=O)c2ccc(C#CC(C)(O)COC)nc21 (stereo not given),-1.49 ± 1.7
13,CNc1nc(-c2ccc3c(N)n[nH]c3c2)cc(N2C[C@@H](C(=O)NC3CCCCC3)CC[C@H]2C)n1,0.0251 ± 0.54
14,CO[C@H]1C[C@@H]2CC[C@@H](C)[C@@](O)(O2)C(=O)C(=O)N2CCCC[C@H]2C(=O)O[C@H]([C@H](C)C[C@@H]2CC[C@@H](O)[C@H](OC)C2)CC(=O)[C@H](C)/C=C(\C)[C@@H](O)[C@@H](OC)C(=O)[C@H](C)C[C@H](C)/C=C/C=C/C=C/1C [Rapamycin (Sirolimus)],0.422 ± 0.17
15,COC(=O)Nc1ccc(-c2nc(N3CCOCC3)c3cnn(C4CCN(C(=O)OC)CC4)c3n2)cc1,0.411 ± 0.44
16,Cc1ccc(C(=O)Nc2ccc(CN3CCN(C)CC3)c(C(F)(F)F)c2)cc1C#Cc1cnc2cccnn12,-1.09 ± 0.7
17,Cc1nc(N)sc1-c1ccnc(Nc2ccc(N3CCOCC3)cc2)n1,0.352 ± 0.28
18,NC(=O)c1ncn([C@@H]2O[C@H](CO)[C@@H](O)[C@H]2O)c1N [AICAR (Acadesine)],0.371 ± 0.82
19,CN1CCN(c2nc(C3=C(c4c[nH]c5ccccc45)C(=O)NC3=O)c3ccccc3n2)CC1 [Sotrastaurin],0.764 ± 0.47
20,Cc1ccc(C(=O)Nc2cccc(C(F)(F)F)c2)cc1Nc1nc(-c2cccnc2)nc2c1cnn2C,-0.436 ± 0.34
